Activity calls are given as the source filed them. No cut-off is given here; in the data, nearly all actives have IC50 up to about 8.1 µM.
Assay: small molecules binding CAG repeat RNA – biochemical, fluorescence, dose response (AID 686959)
Conditions: r(CAG) RNA repeat binding

IC50, active:
CC1=NN(C(N)=S)C(=O)C1N=Nc1c(Br)cc(Br)cc1Br (centres undefined) 5.73 µM
CCCOc1cccc(C2C(C(=O)c3ccc(C)o3)=C(O)C(=O)N2c2nc(C)c(C(C)=O)s2)c1 (centres undefined) 4.06 µM
CCCOc1ccc(N2C(=O)CC(S/C(N)=N/N=C(\C)c3cccs3)C2=O)cc1 (centres undefined) 7.76 µM
C=CCOc1c(OC)cc(/C=N/Nc2cccc(C(=O)O)c2)c(Br)c1Br 2.28 µM
COC(=O)c1sc(N2C(=O)C(O)=C(C(=O)c3ccc(C)o3)C2c2ccc([N+](=O)[O-])cc2)nc1C (centres undefined) 0.636 µM
O=C(O)c1ccc(N2C(=O)CC(SC(=NCc3ccc4c(c3)OCO4)Nc3ccc(F)cc3)C2=O)cc1 (centres undefined) 2.89 µM
Oc1ccc(/C=N/Nc2ccnc3cc(Cl)ccc23)c(O)c1O 2.5 µM
N#C/C(C(=O)Nc1ccc(Cl)cc1)=C(/S)Nc1ccccc1 6.14 µM
N#CC1=C(S)N(c2ccccc2)C(c2ccc(-c3cc(Cl)ccc3Cl)o2)NC1=O (centres undefined) 1.47 µM
Cc1noc(NS(=O)(=O)c2ccc(NC(=O)COc3ccc(Cl)cc3Cl)cc2)c1C 2.83 µM
N#CC(C#N)=C(Nc1ccc(F)cc1)SCc1cccc(Br)c1 7.57 µM
N#CC1=C(N)n2c(s/c(=C\c3ccco3)c2=O)=C(C#N)C1c1ccco1 (centres undefined) 5.38 µM
CC(=O)C1=C(O)C(=O)N(c2cc(C(C)(C)C)on2)C1c1ccc(Br)cc1 (centres undefined) 2.49 µM
O=C(C1=C(O)C(=O)N(c2nc3ccc(Cl)cc3s2)C1c1ccco1)c1ccco1 (centres undefined) 0.987 µM
